From ChEMBL document CHEMBL2218924, “A broad activity screen in support of a chemogenomic map for kinase signalling research and drug discovery” (Biochem J, 2013)

Legend:
[1] = target: T1, Ephrin type-A receptor 3 (Homo sapiens) (UniProt P29320); details: at 10 µM
T1 sequence (whole entry): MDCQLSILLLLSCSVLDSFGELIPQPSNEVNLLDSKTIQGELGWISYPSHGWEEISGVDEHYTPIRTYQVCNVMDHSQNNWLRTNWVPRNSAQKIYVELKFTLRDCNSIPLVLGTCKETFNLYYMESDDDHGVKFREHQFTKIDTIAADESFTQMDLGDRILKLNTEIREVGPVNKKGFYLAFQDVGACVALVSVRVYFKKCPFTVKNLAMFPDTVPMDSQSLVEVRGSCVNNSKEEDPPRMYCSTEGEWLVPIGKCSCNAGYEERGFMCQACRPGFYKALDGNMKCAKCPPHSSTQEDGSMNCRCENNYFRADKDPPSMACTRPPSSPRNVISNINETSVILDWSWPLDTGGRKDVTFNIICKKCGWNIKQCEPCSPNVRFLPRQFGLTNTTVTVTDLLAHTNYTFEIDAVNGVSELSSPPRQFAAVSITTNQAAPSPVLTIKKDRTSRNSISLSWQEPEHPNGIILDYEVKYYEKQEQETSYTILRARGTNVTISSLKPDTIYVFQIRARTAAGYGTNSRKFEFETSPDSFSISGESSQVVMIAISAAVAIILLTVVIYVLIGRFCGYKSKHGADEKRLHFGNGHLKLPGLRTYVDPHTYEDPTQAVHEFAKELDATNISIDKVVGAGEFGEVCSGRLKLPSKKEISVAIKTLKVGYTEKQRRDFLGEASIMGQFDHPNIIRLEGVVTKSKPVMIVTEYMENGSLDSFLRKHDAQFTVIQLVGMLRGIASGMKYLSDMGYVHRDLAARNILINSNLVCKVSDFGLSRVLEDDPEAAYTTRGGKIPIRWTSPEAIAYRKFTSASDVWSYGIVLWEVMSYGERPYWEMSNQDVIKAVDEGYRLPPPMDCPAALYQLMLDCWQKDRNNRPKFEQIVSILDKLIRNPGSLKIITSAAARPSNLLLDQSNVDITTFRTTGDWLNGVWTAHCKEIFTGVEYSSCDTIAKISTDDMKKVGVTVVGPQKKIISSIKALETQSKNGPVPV

[2] = target: Ephrin type-A receptor 4 (Homo sapiens) (UniProt P54764); details: at 1 µM
Chain of Ephrin type-A receptor 4 (Homo sapiens) (P54764 whole entry): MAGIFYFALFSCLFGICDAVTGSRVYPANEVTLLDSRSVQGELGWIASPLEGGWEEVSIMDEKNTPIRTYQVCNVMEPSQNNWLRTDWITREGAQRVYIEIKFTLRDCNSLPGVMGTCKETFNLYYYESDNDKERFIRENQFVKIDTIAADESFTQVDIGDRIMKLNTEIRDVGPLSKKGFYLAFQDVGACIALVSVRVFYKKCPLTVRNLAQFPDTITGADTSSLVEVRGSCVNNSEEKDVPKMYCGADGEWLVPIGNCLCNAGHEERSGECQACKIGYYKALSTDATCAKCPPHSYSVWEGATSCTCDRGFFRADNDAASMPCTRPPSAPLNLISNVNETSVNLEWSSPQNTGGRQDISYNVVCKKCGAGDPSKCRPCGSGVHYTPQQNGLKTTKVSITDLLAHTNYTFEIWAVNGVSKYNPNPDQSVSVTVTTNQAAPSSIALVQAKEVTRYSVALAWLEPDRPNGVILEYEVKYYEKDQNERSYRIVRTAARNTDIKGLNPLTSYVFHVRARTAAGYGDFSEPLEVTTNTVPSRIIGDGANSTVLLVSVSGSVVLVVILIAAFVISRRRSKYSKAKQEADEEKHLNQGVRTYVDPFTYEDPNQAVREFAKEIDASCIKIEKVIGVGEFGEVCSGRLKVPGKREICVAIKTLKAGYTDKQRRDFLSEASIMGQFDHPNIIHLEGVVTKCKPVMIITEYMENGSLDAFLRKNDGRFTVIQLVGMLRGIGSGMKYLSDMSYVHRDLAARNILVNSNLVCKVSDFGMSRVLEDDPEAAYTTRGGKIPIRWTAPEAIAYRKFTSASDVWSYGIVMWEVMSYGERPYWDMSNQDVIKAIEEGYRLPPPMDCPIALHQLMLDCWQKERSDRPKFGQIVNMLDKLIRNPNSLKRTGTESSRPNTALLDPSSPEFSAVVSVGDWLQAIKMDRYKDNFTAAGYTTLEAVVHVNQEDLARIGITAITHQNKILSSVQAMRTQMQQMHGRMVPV

[3] = target: Ephrin type-A receptor 4 (Homo sapiens) (UniProt P54764); details: at 10 µM
[4] = target: Ephrin type-A receptor 5 (Homo sapiens) (UniProt P54756); details: at 1 µM
Chain of Ephrin type-A receptor 5 (Homo sapiens) (P54756 whole entry): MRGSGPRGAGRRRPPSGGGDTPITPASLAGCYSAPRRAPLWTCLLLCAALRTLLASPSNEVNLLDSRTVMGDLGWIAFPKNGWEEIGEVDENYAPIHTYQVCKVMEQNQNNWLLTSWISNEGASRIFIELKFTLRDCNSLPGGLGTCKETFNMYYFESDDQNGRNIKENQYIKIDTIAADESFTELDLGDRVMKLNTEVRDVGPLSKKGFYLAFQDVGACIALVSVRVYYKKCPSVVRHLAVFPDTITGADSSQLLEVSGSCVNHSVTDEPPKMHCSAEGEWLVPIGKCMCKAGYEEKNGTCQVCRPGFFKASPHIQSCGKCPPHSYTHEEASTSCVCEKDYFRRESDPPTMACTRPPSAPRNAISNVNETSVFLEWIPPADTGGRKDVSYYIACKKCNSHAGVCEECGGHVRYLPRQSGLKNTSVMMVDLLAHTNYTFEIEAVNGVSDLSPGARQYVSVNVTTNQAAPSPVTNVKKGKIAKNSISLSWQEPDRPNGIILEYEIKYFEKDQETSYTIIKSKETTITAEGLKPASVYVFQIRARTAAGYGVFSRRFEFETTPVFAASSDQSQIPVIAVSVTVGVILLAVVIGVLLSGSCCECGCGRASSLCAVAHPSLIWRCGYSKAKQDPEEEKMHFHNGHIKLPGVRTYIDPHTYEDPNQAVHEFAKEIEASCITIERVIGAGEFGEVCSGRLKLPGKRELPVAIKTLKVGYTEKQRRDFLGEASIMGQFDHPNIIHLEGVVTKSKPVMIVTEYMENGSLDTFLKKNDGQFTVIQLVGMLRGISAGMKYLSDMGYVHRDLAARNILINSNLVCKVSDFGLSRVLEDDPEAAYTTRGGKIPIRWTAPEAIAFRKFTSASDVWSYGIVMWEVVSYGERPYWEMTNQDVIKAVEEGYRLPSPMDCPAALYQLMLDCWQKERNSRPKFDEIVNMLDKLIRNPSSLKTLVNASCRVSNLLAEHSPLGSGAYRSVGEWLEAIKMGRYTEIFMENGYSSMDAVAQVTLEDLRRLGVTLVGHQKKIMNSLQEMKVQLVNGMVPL

[5] = target: Ephrin type-A receptor 5 (Homo sapiens) (UniProt P54756); details: at 10 µM
[6] = target: Ephrin type-A receptor 7 (Homo sapiens) (UniProt Q15375); details: at 1 µM
Chain of Ephrin type-A receptor 7 (Homo sapiens) (Q15375 28-998 limits assumed): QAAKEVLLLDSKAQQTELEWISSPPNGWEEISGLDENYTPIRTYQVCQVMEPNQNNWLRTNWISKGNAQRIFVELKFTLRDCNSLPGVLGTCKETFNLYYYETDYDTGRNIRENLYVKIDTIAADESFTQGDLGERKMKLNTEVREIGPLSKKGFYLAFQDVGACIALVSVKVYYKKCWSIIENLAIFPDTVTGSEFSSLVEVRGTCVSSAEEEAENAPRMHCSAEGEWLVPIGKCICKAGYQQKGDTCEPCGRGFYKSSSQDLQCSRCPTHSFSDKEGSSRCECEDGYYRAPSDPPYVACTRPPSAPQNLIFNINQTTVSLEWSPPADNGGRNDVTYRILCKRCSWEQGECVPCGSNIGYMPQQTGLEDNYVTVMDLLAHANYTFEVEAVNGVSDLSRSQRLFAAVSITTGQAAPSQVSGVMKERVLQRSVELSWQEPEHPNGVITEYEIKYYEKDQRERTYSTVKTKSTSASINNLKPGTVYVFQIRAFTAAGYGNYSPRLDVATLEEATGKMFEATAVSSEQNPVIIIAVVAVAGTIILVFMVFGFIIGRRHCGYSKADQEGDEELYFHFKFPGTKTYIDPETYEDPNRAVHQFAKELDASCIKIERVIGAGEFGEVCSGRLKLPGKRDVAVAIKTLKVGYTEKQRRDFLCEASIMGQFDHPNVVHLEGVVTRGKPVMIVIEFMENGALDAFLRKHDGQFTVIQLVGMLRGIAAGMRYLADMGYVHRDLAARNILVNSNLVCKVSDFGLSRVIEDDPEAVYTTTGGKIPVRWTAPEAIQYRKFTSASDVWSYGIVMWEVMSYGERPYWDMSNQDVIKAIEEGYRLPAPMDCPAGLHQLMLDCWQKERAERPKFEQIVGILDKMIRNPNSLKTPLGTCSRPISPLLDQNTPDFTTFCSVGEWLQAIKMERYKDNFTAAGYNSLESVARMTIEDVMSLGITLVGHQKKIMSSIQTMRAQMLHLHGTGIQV

[7] = target: Ephrin type-A receptor 7 (Homo sapiens) (UniProt Q15375); details: at 10 µM
[8] = target: T2, Ephrin type-A receptor 8 (Homo sapiens) (UniProt P29322); details: at 1 µM
T2 sequence (whole entry): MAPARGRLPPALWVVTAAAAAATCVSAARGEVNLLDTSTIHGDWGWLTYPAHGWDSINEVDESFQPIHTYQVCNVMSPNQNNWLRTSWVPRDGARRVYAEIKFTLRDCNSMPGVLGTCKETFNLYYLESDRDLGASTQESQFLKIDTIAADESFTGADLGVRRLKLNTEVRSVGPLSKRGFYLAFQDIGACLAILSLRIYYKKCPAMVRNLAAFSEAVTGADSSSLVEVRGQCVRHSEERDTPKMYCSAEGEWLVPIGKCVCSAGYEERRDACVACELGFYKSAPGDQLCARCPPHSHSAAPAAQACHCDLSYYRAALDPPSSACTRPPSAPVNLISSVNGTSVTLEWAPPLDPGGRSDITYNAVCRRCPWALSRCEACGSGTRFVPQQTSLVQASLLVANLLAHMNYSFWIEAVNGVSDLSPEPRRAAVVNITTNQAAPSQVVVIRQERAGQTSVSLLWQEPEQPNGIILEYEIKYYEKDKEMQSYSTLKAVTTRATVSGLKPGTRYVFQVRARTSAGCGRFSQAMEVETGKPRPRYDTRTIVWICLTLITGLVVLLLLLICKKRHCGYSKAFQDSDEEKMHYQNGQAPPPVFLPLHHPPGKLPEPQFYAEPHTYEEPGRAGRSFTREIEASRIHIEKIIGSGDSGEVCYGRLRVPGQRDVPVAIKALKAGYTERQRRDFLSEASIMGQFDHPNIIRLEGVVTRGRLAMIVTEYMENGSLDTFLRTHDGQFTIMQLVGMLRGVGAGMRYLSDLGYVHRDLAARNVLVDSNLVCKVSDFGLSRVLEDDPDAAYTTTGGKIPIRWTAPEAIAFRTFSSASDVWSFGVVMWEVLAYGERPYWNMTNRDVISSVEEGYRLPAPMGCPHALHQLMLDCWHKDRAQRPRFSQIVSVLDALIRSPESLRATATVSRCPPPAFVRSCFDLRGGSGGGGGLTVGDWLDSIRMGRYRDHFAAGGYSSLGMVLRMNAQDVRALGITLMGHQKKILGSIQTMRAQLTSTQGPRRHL

[9] = target: T2, Ephrin type-A receptor 8 (Homo sapiens); details: at 10 µM
[10] = target: T3, Ephrin type-B receptor 1 (Homo sapiens) (UniProt P54762); details: at 1 µM
T3 sequence (whole entry): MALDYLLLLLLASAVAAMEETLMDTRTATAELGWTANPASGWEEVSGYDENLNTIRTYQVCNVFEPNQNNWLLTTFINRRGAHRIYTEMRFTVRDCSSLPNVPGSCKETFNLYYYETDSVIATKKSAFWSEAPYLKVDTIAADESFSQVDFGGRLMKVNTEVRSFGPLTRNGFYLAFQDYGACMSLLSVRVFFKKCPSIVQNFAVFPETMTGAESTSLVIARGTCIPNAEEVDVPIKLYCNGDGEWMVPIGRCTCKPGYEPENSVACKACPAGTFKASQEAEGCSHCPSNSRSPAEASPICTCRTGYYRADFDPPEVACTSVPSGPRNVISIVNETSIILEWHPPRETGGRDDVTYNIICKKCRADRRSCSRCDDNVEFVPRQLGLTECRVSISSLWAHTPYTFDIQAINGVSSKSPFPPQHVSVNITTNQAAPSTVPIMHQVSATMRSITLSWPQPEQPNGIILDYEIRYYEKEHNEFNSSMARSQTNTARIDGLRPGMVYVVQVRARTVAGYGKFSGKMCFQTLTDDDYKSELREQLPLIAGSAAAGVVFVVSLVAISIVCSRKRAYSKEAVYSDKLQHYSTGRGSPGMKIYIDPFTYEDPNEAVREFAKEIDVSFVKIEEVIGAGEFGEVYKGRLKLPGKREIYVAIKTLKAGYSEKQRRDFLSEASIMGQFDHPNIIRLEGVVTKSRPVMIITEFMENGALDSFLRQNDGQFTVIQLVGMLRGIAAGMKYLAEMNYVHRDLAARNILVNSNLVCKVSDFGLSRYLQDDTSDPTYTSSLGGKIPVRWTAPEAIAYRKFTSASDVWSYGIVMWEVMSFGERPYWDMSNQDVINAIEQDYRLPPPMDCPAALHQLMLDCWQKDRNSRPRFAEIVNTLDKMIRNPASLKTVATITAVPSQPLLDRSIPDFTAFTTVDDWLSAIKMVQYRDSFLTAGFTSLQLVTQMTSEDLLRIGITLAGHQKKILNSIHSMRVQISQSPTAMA

CN(C)c1ccc(/C=C2\C(=O)Nc3ccccc32)cc1
residual activity [1]: 100% | residual activity [2]: 115% | residual activity [3]: 109% | residual activity [4]: 108% | residual activity [5]: 112% | residual activity [6]: 104% | residual activity [7]: 89% | residual activity [8]: 102% | residual activity [9]: 98% | residual activity [10]: 100%
